Most compounds without a hit are left out; they make up all but 4.1% or so of the library.
ssDAF-12 act = S. stercoralis DAF-12 activation, primary screen; 370,000 tested, 1% active; HEK293 ssDAF-12/GRIP1 lit1-tk-luc reporter, luminescence; % of 3 µM dafachronic acid response; AID 652126; activation, % at 6.8 µM;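 active = activation above the mean over all tested compounds plus 3 SD, cut at about 0.9% in these data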
DAX1 inh-1 = inhibitors of DAX1 repression of SF-1 activated StAR promoter; HEK293T StAR-luciferase reporter, SF-1/DAX-1 repression relief; inhibition, % at 6.8 µM; 370,000 tested, 1.1% active; AID 652010;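 active = inhibition above the mean over all tested compounds plus 3 SD, cut at about 3.6% in these data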;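 note: higher inhibition means more luminescence from relief of DAX-1 repression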
hcDAF-12 act = activates DAF-12 receptor from parasite H. contortus; 370,000 tested, 1.4% active; activation, % at 6.8 µM; HEK293 hcDAF-12 lit1-tk-luc reporter, luminescence; 0% DMSO, 100% Δ7-dafachronic acid;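 active = activation above the mean of all tested compounds plus 3 SD, cut at about 5.5% in these data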
DAX1 inh-2 = NR0B1 (DAX1) inhibition. AID 504766. 340,000 tested, 0.99% active. inhibition, % at 6.75 µM. HEK293 Gal4-DAX1 luciferase reporter, luminescence. P51843;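 active = inhibition above the mean over all tested compounds plus 3 SD, cut at about 4.2% in these data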;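 note: inhibition shows as a rise in luminescence from relieved DAX1 repression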
Target sequence (P51843 207-470 limits assumed): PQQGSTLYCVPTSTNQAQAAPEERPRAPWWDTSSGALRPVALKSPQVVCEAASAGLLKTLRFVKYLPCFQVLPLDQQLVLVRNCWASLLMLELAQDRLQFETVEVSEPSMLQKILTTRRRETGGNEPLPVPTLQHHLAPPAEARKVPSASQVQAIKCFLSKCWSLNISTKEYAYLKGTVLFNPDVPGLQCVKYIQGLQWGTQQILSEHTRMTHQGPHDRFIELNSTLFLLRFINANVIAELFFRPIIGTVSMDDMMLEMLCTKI
hgDAF-12 ag = agonists of H. glycines DAF-12 nuclear receptor | 370,000 tested, 1.8% active | activation, % at 6.8 µM | HEK293 GAL4-hgDAF12 UAS-luciferase reporter, agonist luminescence; normalized to butyrate control | AID 687014;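 active = activation above a cutoff set at the mean of all screened compounds plus 3 SD, cut at about 10% in these data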
Large screens that a line does not name were inactive.

CCc1cccc2c(C(=O)CN3C(=O)NC(C)(c4cccc5ccccc45)C3=O)c[nH]c12 (stereo unspecified)	none
c1coc(-c2nc(-c3ccncc3)no2)c1	ssDAF-12 act 1.7, hgDAF-12 ag 13
Cc1nn(-c2ccccc2)c2sc(C(=O)NCCc3ccccc3)cc12	none (no result: DAX1 inh-2)
CCOC(=O)C1=C(C)Nc2nc3ccccc3n2C1c1ccccc1 (stereo unspecified)	DAX1 inh-2 5.4
Cc1cc(C)c2cc(C(=O)N3CCC(N4CCCCC4)CC3)[nH]c2c1	DAX1 inh-1 4.3
O=C1N(Cc2ccccc2)c2ccccc2C12CCCc1oc(CCc3ccccc3)nc12 (stereo unspecified)	none (no result: DAX1 inh-2)
Cc1cc(C)c(S(=O)(=O)n2ccc3ccccc32)c(C)c1	ssDAF-12 act 1.7
CN(C(=O)CC1C(=O)NCCN1Cc1ccc(F)c(F)c1)C1CCOCC1 (stereo unspecified)	none
CCn1ncc(C(=O)Nc2ccc(F)cc2)c1C	ssDAF-12 act 1.7
OC[C@H]1O[C@H](OCc2ccccc2)[C@H](O[C@@H]2OC[C@@H](O)[C@H](O)[C@H]2O)[C@@H](O)[C@@H]1O	DAX1 inh-2 6.3
O=C(Cc1ccc([N+](=O)[O-])cc1)NCc1ccccc1Cl	none
Cc1cc(Br)cn2c(Cc3ccccc3)c(C3CCCCC3)nc12	none (no result: DAX1 inh-2)
O=C(Nc1ccc(Cl)cc1)Nc1ccccn1	hgDAF-12 ag 12.0
COC(=O)[C@]1(CC(C)C)N[C@H](c2ccc(-c3ccc(Cl)c(Cl)c3)cc2)[C@@H]2C(=O)N(C)C(=O)[C@@H]21	none
O=C(CCNC(=O)Cn1ccc2ccccc2c1=O)NCCCN1CCOCC1	DAX1 inh-2 5.1
CSc1ccccc1C(=O)Nc1nc2ccccc2[nH]1	DAX1 inh-1 3.8
CNC[C@@H]1Oc2cc(Br)ccc2S(=O)(=O)N([C@H](C)CO)C[C@@H]1C	none (no result: DAX1 inh-2)
C[C@@H]1ON(C)[C@H]2C[C@H]3c4[nH]c5c(-c6cc(Cl)cc(Cl)c6)cccc5c4CCN3C(=O)[C@@H]12	none (no result: DAX1 inh-2)
Cn1cnnc1Sc1ccc(C(=O)NCCC(c2ccccc2)c2ccccc2)cc1[N+](=O)[O-]	DAX1 inh-2 4.3
O=C(Cc1ccccc1[N+](=O)[O-])NCc1ccc(Cl)cc1Cl	hgDAF-12 ag 12
COc1ccc(Cl)cc1NC(=O)COC(=O)C1COc2ccccc2O1 (stereo unspecified)	ssDAF-12 act 1.0
Cc1ccccc1NC(=O)N(C)[C@H]1C[C@H]2c3[nH]c4c(-c5ccc6c(c5)OCO6)cccc4c3CCN2C[C@H]1[C@H](C)O	none (no result: DAX1 inh-2)
COc1ccc(C(=O)NN=C2CCCC2)cc1OC	none
CCCC1CCC2(CCC(=O)N2CCC#N)CC1 (stereo unspecified)	none (no result: DAX1 inh-2)
Cc1ccc(Nc2n[nH]c(C)c2[N+](=O)[O-])cc1	none
Cc1ccc2nc(-c3ccccn3)c(Nc3ccccc3C)n2c1	none
Fc1ccc(-c2nc3c4ccccc4ccn3c2Cc2cccc(Cl)c2)cc1	hcDAF-12 act 5.9 (no result: DAX1 inh-2)
Cc1nn(C)c(C(=O)N/N=C/c2ccc(Br)cc2)c1Cl	none
O=C(CCNC(=O)c1ccccc1)N=Nc1c(O)[nH]c2ccccc12	ssDAF-12 act 21 (no result: DAX1 inh-2)
COc1ccc(/C=C2\SC(=O)N(CCC(=O)N3CCCCC3)C2=O)cc1OC	DAX1 inh-2 5.8
CCOc1ccc2nc(NC(=O)Cn3[nH]c(=O)c4ccccc4c3=O)sc2c1	DAX1 inh-2 6.8, hgDAF-12 ag 11
O=C(COC(=O)c1cc[n+]([O-])cc1)Nc1ccc(Br)cc1	none
O=c1c(-c2cccnc2)nc2ccccc2n1C(c1ccccn1)c1nc2ccccc2[nH]1 (stereo unspecified)	none (no result: DAX1 inh-2)
Cc1cc(NC(=O)c2cccs2)ncc1NC(=O)C(C)C	hgDAF-12 ag 11
CCOC(=O)NN1C(=O)c2ccccc2NC1c1ccc(OC)c(OC)c1 (stereo unspecified)	DAX1 inh-2 4.6
CC(C)(C)c1ccc(-c2cn(C[C@H](Cc3ccccc3)n3c(=O)c4ccccc4n3Cc3ccco3)nn2)cc1	none (no result: DAX1 inh-2)
Clc1cccc(Cc2c(C3CCCCC3)nc3c4ccccc4ccn23)c1	DAX1 inh-1 3.8, hcDAF-12 act 6.3 (no result: DAX1 inh-2)
O=C(COC(=O)C1COc2ccccc2O1)NC(=O)Nc1ccc2c(c1)OCCO2 (stereo unspecified)	hcDAF-12 act 5.8
NC(=O)N/N=C/c1cn(-c2ccccc2)nc1-c1cccs1	none
COc1cc(NC(=O)c2cc3sccc3n2C)cc(OC)c1	hcDAF-12 act 6.0
COc1ccc(C2NC(=O)CS2)cc1OC (stereo unspecified)	none
CC(=O)Nc1sc(N/N=C\c2ccccc2)nc1-c1cccs1	ssDAF-12 act 1.7, hcDAF-12 act 6.2
Cc1ccccc1Cn1c(=O)n(Cc2ccco2)c(=O)c2ccccc21	DAX1 inh-2 4.5

Bioassay records (PubChem)
